This is a sample that favours compounds with a hit; in the whole collection about 14% have one here.
Pf growth 96h: Primary qHTS for delayed death inhibitors of the malarial parasite plastid, 96 hour incubation | P. falciparum luciferase reporter growth, 96 h | Potency, µM (top dose mostly 28.7 µM), without a hit: at the highest dose activity change, negative = inhibition, usual class: inhibitors | actives 6.9% (n = 320,000); further: potency means the concentration at half of the fitted maximal effect
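Infected RBCs, 2% Hct / 0.05% parasitemia final; luciferase-reporter P. falciparum; cpd 96 h, 37 C, 5% CO2; luciferase detection reagent; luminescence.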
HCV inhibitor: qHTS Assay for Inhibitors of Hepatitis C Virus (HCV); actives 3.4% (n = 340,000); Huh7.5.1 HCVcc-Cre infection, luciferase reporter, 44 h; AID 651820, 2012; Potency, µM (series often up to 41.8 µM), for inactives: at the top dose activity change, negative = inhibition, hits mostly inhibitors; further: potency means the concentration at half of the fitted maximal effect
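Cells (1,000/well) were plated 4 h before compound, then infected with HCVcc-Cre virus (~0.5 moi). After 44 h further culture, infection was read as luciferase luminescence following a 15 min substrate incubation at room temperature.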
MARV entry inh: qHTS for inhibitors of binding or entry into cells for Marburg Virus. Marburg virus pseudotyped entry inhibition, cell reporter. Potency, µM (doses to about 37.8 µM), for inactives: at the highest dose activity change, negative = inhibition, most hits filed as inhibitors. actives 1.8% (n = 300,000). AID 540276, 2011; calls by dose curve; tested in HEK293 cells; further: potency means the concentration at half of the fitted maximal effect
HCMV inh: qHTS Assay for inhibitors of the human cytomegalovirus (HCMV) | actives 4.5% (n = 410,000) | HFF cells, HCMV-luciferase reporter, 72 h; hits give low values | activity change, negative = inhibition, % at 57.5 µM; in the data active means activity change below about -60%; inconclusive means no clear call, values can overlap the other calls; inactive means above about -39%
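HFF cells seeded 16 h at 37C, treated with compounds, infected with luciferase-reporter HCMV at MOI 1 PFU/cell; luciferase read at 72 h post infection, normalized to buffer-only and Salinomycin controls.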
Pf growth 48h: Primary qHTS for delayed death inhibitors of the malarial parasite plastid, 48 hour incubation. P. falciparum luciferase growth in erythrocytes, 48 h. Potency, µM (series often up to 28.7 µM), inactives show top-dose activity change, negative = inhibition, actives largely listed as inhibitors. actives 5.9% (n = 310,000). AID 504832, 2011; further: potency means the concentration at half of the fitted maximal effect
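Read-out is firefly luciferase luminescence from an integrated reporter in P. falciparum, so falling signal marks reduced parasite growth. Infected erythrocytes were at 2% hematocrit and 0.1% parasitemia (final) in Albumax-supplemented RPMI 1640.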
Lassa entry inh: qHTS for Inhibitors of binding or entry into cells for Lassa Virus; Potency, µM (titrated, usually from 37.9 µM), for inactives: top-dose activity change, negative = inhibition, actives largely listed as inhibitors; Lassa virus pseudotype entry inhibition, cell reporter; AID 540256, 2011; actives 1.2% (n = 300,000); calls by dose curve; tested in HEK293 cells; further: potency means the concentration at half of the fitted maximal effect; nearly all actives have a fitted effect of over 50% in size
* hit, by the source's call; i = inactive; ? = inconclusive; nt = no result given; ! = a repeat was not active; [ ] = dose if it differs, or a comment. Unless noted, the call rests on the fitted dose curve; in most records, active means well fitted inhibition curve with a large enough effect; inconclusive means small, poorly fitted or top-dose-only effect, or another doubt; inactive means no such curve, though single readings can be large or run the other way. On the % scale 0 is the no-effect control and ±100 the full control effect.

SMILES	Pf growth 96h	HCV inhibitor	MARV entry inh	HCMV inh	Pf growth 48h	Lassa entry inh
Cc1ccc(CNC(=O)c2cnn3c(C)c(Cc4c(F)cccc4Cl)c(C)nc23)cc1	nt	nt	nt	-2.5	nt	-32.5%[46.1 µM]
CC(NS(=O)(=O)c1ccc2c(c1)CCN2C(=O)CCCC(=O)O)c1ccccc1 (stereo not drawn)	nt	nt	1.6%[46.1 µM]	9.7	nt	4.5%[46.1 µM]
COc1ccc(OC)c(C2=Nn3c(nnc3-c3cc(OC)c(OC)c(OC)c3)SC2)c1	32.6%	nt	?	36.6	6.57µM*	-25.0%[14.3 µM]
CCOC(=O)CNC(=S)N(Cc1ccco1)Cc1ccccc1Cl	2.62µM*	5.1%	-21.8%[46.1 µM]	17.5	-14.4%	-20.3%[46.1 µM]
CC(=O)Nc1nc2cc3c(cc2s1)OCCO3	i	?	nt	80.8	274.7%	nt
COc1cc(OC)cc(C(=O)N2CCN(C(=O)c3cccnc3)CC2)c1	14.7µM*	6.9%	nt	6.0	?	nt
COC(=O)c1ccc(SCC(=O)NCc2ccccc2)c([N+](=O)[O-])c1	2.62µM*	14.1µM*	-3.6%[46.1 µM]	42.1	nt	-23.4%[46.1 µM]
O=C(c1ccco1)N1CCN(c2ncnc3c(-c4ccc(Cl)cc4)nsc23)CC1	-3.7%	-0.9%	?	nt	181.5%	10.6%[46.1 µM]
O=c1c2ccccc2nc(/C=C\c2cccc(Br)c2)n1-c1ccc(O)cc1	nt	nt	nt	-92.0*	nt	?
Cn1c(CN2CCCCC2)nc2cc(NC(=O)c3cccs3)ccc21	-27.0%	?	5.4%	-30.5	10.4µM*	17.0%
O=C(NCc1ccc(F)cc1)C(c1cccnc1)N(C(=O)c1csnn1)c1ccccc1 (stereo not drawn)	10.4µM*	11.6%	7.2%[46.1 µM]	2.9	-26.1%	1.2%
CC(C)CNC(=O)CSc1ccc(S(=O)(=O)N(C)C2CCCCC2)cn1	-13.4%	10.3%	-17.6%	-12.4	9.28µM*	?
CCCCc1c(O)nc(SCC(=O)N2CCOCC2)n(-c2ccc(C)cc2)c1=O	nt	nt	nt	25.5	nt	nt
Cc1ccc(Cl)cc1-n1c(CCC(=O)O)ccc1-c1cccs1	nt	nt	19.5%[46.1 µM]	23.8	nt	-4.3%[46.1 µM]
CSCCC(NC(=O)c1ccccc1Cl)C(=O)NCCc1ccccn1 (stereo not drawn)	nt	-1.2%	nt	0.0	nt	nt
COc1cc(NC(=O)c2ccno2)cc(C(=O)Nc2cccc(C(F)(F)F)c2)c1	?	?	nt	-26.4	?	nt
O=[N+]([O-])c1ccc(/C=C/c2nc3ccc([N+](=O)[O-])cc3[nH]2)cc1	-16.7%	-28.2%	-19.0%	-28.7	4.15µM*	?
O=C(O)c1ccc(/C=C/c2nc3ccccc3c(=O)n2-c2ccc(Br)cc2)cc1	13.1µM*	12.6%	?	-16.9	?	?
CCCC[C@@H]1CN=C(N)N1CC(C)(C)C	nt	1.4%	nt	-18.6	nt	nt
Cc1cccc(-n2[nH]c3c4c(ccc3c2=O)C(=O)c2ccccc2C4=O)c1	90.7%	?	-12.6%	-28.1	9.6%	0.3%
Cc1ccc(C2=NC(c3ccc(F)cc3)=Nc3ccc(C)cc3N2)cc1	nt	nt	5.3%[46.1 µM]	-6.4	nt	15.7%[46.1 µM]
O=C1C=C(c2cc3ccccc3o2)C[C@@H](c2ccc(F)cc2)C1	?	0.9%	nt	-11.8	?	nt
Cc1ccc(C)c(Nc2nc3c(S(=O)(=O)c4ccccc4)nnn3c3ccccc23)c1	?	?	-8.5%	-2.2	?	0.5%
O=C(Nc1cccn(Cc2c(Cl)cccc2Cl)c1=O)C1CC1	-15.4%	-8.7%	7.8%[46.1 µM]	?	0.0%	-18.6%
CCOC(=O)c1[nH]ncc1CN1CCCC(C(=O)c2ccc(SC)cc2)C1 (stereo not drawn)	?	4.0%	-7.8%[46.1 µM]	?	?	6.5%[46.1 µM]
SMILES	Pf growth 96h	HCV inhibitor	MARV entry inh	HCMV inh	Pf growth 48h	Lassa entry inh
COc1ccc(OC)c(NC(=O)CCN2CC(C)OC(C)C2)c1 (stereo not drawn)	1.85µM*	-7.9%	15.7%	42.1	-11.7%	3.1%
C[C@@H]1CC[C@H]2C(=O)N(CC3CCCCC3)C[C@H](O)CN2[C@@H]1c1ccc(Br)cc1	nt	nt	-0.3%[14.2 µM]	nt	nt	nt
CCOC(=O)c1ccccc1NC(=O)Cn1ncc2c1-c1ccccc1OC2	nt	nt	6.9%[46.1 µM]	14.7	nt	nt
COC(=O)C1(C)CCCC2(C)c3cc(OC)ccc3C(=O)C(Br)C12 (stereo not drawn)	nt	nt	nt	-16.2	nt	nt
Clc1ccc2nc(Nc3ccccc3Cl)nc(-c3ccccc3)c2c1	nt	nt	nt	-6.0	nt	-23.7%[46.1 µM]
CC(C)(C)c1ccc(C2=NC(=O)C(CC(=O)O)S2)cc1 (stereo not drawn)	92.4%	7.0%	-0.7%[46.1 µM]	8.4	2.62µM*	-2.6%[46.1 µM]
Cc1c(CCOC(=O)c2ccc(Cl)cc2Cl)sc[n+]1CC(=O)c1ccc(Br)cc1	nt	14.1µM*	nt	0.0	nt	nt
CCc1ccc2oc(=O)cc(CN(C)Cc3ccccc3)c2c1	nt	?	?	-17.4	8.28µM*	-7.6%
CCc1ccc(S(=O)(=O)/N=C2\C=C(Nc3ccc(C(=O)O)cc3)C(=O)c3ccccc32)cc1	3.7µM*	?	?	-97.6*	2.33µM*	?
COC(=O)C1=C(C(=O)OC)[C@]2([C@@H]3CCCCN[C@@H](Cc4ccccc4)C(=O)N3Cc3ccccc3)C=C[C@H]1O2	nt	7.94µM*	nt	-12.0	nt	nt
COc1ccc(OC)c(C2Nc3nc4ccccc4n3C(C)=C2C(=O)Nc2ccc(C)cc2C)c1 (stereo not drawn)	nt	-20.4%	?	?	7.38µM*	?
Cc1ccc(-c2nc3ccc(Cl)cn3c2Nc2ccc3c(c2)OCCO3)s1	nt	nt	?	96.8	nt	18.6%[46.1 µM]
CCNC(=S)N/N=C/c1cc(C)ccc1C	32.1%	?	9.5%	-6.9	17.8%	-0.8%
Cn1ccnc1CN1CCCCC1C(=O)Nc1ccc(Oc2cccnc2)cc1 (stereo not drawn)	13.1µM*	-6.8%	nt	-32.5	?	nt
COc1cc(NC(=O)c2cc3cc4cc(OC)ccc4nc3o2)cc(OC)c1	nt	nt	nt	?	nt	1.6%[46.1 µM]
Cc1nn(Cc2cccc(C(=O)Nc3ccn(Cc4c(F)c(F)cc(F)c4F)n3)c2)c(C)c1[N+](=O)[O-]	13.1µM*	?	?	-37.8	nt	?
O=C(OCc1ccccc1)c1ccc2c(c1)-c1ccccc1C2=O	?	?	16.3%	19.7	9.28µM*	?

Assay outcomes as filed in PubChem.
